# Source: PMC8384837, “Expanding the binding specificity for RNA recognition by a PUF domain”
# Tests used:
# Test in all cases: yeast three-hybrid, YBZ-1, SC-Leu-His + 0.5 mM 3-AT, 4 days
# Settings in all cases: tags: N-Gal4 AD-HA kept; label: inside an RPR1-promoter hybrid RNA with tandem MS2 sites; ssRNA
# PUM1 PUF domain R5-DFL = PUM1 PUF domain R5-DFL (Homo sapiens, UniProt Q14671 828-1176, C1007D;R1008F;Q1011L)
# Outline: (§1)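 The interaction score is the log change in variant frequency from input to selection. Scores were computed in log2 with a pseudocount of 1 for absent variants, using Illumina sequencing of PCR-amplified repeat regions. The input came from four days on SC-Leu and the selection from four days on SC-Leu-His + 0.5 mM 3-AT. The cells were strain YBZ-1 (LexA–MS2 coat fusion, HIS3 reporter) co-expressing Pumilio-1 PUF domain libraries and matching RNA elements from a centromeric plasmid.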
# PUM1 PUF domain R4-CLQ = PUM1 PUF domain R4-CLQ (Homo sapiens, UniProt Q14671 828-1176, N971C;H972L)
# Outline: as §1
# PUM1 PUF domain R5-RAR = PUM1 PUF domain R5-RAR (Homo sapiens, UniProt Q14671 828-1176, C1007R;R1008A;Q1011R)
# Outline: as §1
# PUM1 PUF domain R6-HFL = target: T1, PUM1 PUF domain R6-HFL (Homo sapiens, UniProt Q14671 828-1176, N1043H;Y1044F;Q1047L)
# T1 sequence: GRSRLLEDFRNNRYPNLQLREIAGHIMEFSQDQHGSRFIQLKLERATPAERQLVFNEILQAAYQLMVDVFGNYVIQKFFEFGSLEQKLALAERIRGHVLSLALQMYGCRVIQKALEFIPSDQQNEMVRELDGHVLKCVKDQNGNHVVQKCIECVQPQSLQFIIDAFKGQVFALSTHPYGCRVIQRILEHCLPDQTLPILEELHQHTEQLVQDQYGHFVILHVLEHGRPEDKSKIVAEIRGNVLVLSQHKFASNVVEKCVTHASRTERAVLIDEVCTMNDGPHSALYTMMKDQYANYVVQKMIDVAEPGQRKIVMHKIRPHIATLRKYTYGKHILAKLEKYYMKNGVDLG
# Outline: as §1
# PUM1 PUF domain R5-FRL = PUM1 PUF domain R5-FRL (Homo sapiens, UniProt Q14671 828-1176, C1007F;Q1011L)
# Outline: as §1
# PUM1 PUF domain R4-QHK = PUM1 PUF domain R4-QHK (Homo sapiens, UniProt Q14671 828-1176, N971Q;Q975K)
# Outline: as §1
# PUM1 PUF domain R4-PHC = PUM1 PUF domain R4-PHC (Homo sapiens, UniProt Q14671 828-1176, N971P;Q975C)
# Outline: as §1
# PUM1 PUF domain R3-FCV = PUM1 PUF domain R3-FCV (Homo sapiens, UniProt Q14671 828-1176, C935F;R936C;Q939V)
# Outline: as §1
# PUM1 PUF domain R3-FRM = PUM1 PUF domain R3-FRM (Homo sapiens, UniProt Q14671 828-1176, C935F;Q939M)
# Outline: as §1
# PUM1 PUF domain R7-GQR = PUM1 PUF domain R7-GQR (Homo sapiens, UniProt Q14671 828-1176, S1079G;N1080Q;E1083R)
# Outline: as §1
# PUM1 PUF domain R7-EFR = PUM1 PUF domain R7-EFR (Homo sapiens, UniProt Q14671 828-1176, S1079E;N1080F;E1083R)
# Outline: as §1
# PUM1 PUF domain R5-RQL = PUM1 PUF domain R5-RQL (Homo sapiens, UniProt Q14671 828-1176, C1007R;R1008Q;Q1011L)
# Outline: as §1
# PUM1 PUF domain R1-RVM = PUM1 PUF domain R1-RVM (Homo sapiens, UniProt Q14671 828-1176, S863R;R864V;Q867M)
# Outline: as §1
# PUM1 PUF domain R1-SPE = PUM1 PUF domain R1-SPE (Homo sapiens, UniProt Q14671 828-1176, R864P;Q867E)
# Outline: as §1
# PUM1 PUF domain R1-RCV = PUM1 PUF domain R1-RCV (Homo sapiens, UniProt Q14671 828-1176, S863R;R864C;Q867V)
# Outline: as §1
# PUM1 PUF domain R1-KLE = PUM1 PUF domain R1-KLE (Homo sapiens, UniProt Q14671 828-1176, S863K;R864L;Q867E)
# Outline: as §1
# PUM1 PUF domain R5-SGG = PUM1 PUF domain R5-SGG (Homo sapiens, UniProt Q14671 828-1176, C1007S;R1008G;Q1011G)
# Outline: as §1
# PUM1 PUF domain R3-RQW = PUM1 PUF domain R3-RQW (Homo sapiens, UniProt Q14671 828-1176, C935R;R936Q;Q939W)
# Outline: as §1
# PUM1 PUF domain R4-FAA = PUM1 PUF domain R4-FAA (Homo sapiens, UniProt Q14671 828-1176, N971F;H972A;Q975A)
# Outline: as §1
# PUM1 PUF domain R5-HNR = PUM1 PUF domain R5-HNR (Homo sapiens, UniProt Q14671 828-1176, C1007H;R1008N;Q1011R)
# Outline: as §1
sequence,measurement,setting,value
GGCUAGAACUAGUGGAUCCCCCGGCGCCCGGCGGCUCGAGCCCGGGUAAGUGUAAAUAGUCUGCAUGCCGCCGGGCGCCAUGCCUGCAGGUCGACUCUAGAAAACAUG,binding signal,PUM1 PUF domain R5-DFL,3.51 log2 enrichment (interaction score)
same,binding signal,PUM1 PUF domain R4-CLQ,3.83 log2 enrichment (interaction score)
same,binding signal,PUM1 PUF domain R5-RAR,0.57 log2 enrichment (interaction score)
same,binding signal,PUM1 PUF domain R6-HFL,2.57 log2 enrichment (interaction score)
same,binding signal,PUM1 PUF domain R5-FRL,1.49 log2 enrichment (interaction score)
GGCUAGAACUAGUGGAUCCCCCGGCGCCCGGCGGCUCGAGCCCGGGUAAGUGUACAUAGUCUGCAUGCCGCCGGGCGCCAUGCCUGCAGGUCGACUCUAGAAAACAUG,binding signal,PUM1 PUF domain R4-QHK,3.41 log2 enrichment (interaction score)
same,binding signal,PUM1 PUF domain R4-PHC,3.16 log2 enrichment (interaction score)
GGCUAGAACUAGUGGAUCCCCCGGCGCCCGGCGGCUCGAGCCCGGGUAAGUGUAAGUAGUCUGCAUGCCGCCGGGCGCCAUGCCUGCAGGUCGACUCUAGAAAACAUG,binding signal,PUM1 PUF domain R3-FCV,4.56 log2 enrichment (interaction score)
same,binding signal,PUM1 PUF domain R3-FRM,5.33 log2 enrichment (interaction score)
GGCUAGAACUAGUGGAUCCCCCGGCGCCCGGCGGCUCGAGCCCGGGUAAGUUUAAAUAGUCUGCAUGCCGCCGGGCGCCAUGCCUGCAGGUCGACUCUAGAAAACAUG,binding signal,PUM1 PUF domain R7-GQR,2.78 log2 enrichment (interaction score)
same,binding signal,PUM1 PUF domain R7-EFR,2.09 log2 enrichment (interaction score)
GGCUAGAACUAGUGGAUCCCCCGGCGCCCGGCGGCUCGAGCCCGGGUAAGUGUCAAUAGUCUGCAUGCCGCCGGGCGCCAUGCCUGCAGGUCGACUCUAGAAAACAUG,binding signal,PUM1 PUF domain R5-RAR,3.66 log2 enrichment (interaction score)
same,binding signal,PUM1 PUF domain R5-RQL,2.74 log2 enrichment (interaction score)
same,binding signal,PUM1 PUF domain R5-FRL,2.63 log2 enrichment (interaction score)
GGCUAGAACUAGUGGAUCCCCCGGCGCCCGGCGGCUCGAGCCCGGGUAAGUGUAAAUGGUCUGCAUGCCGCCGGGCGCCAUGCCUGCAGGUCGACUCUAGAAAACAUG,binding signal,PUM1 PUF domain R1-RVM,1.04 log2 enrichment (interaction score)
GGCUAGAACUAGUGGAUCCCCCGGCGCCCGGCGGCUCGAGCCCGGGUAAGUGUAAAUUGUCUGCAUGCCGCCGGGCGCCAUGCCUGCAGGUCGACUCUAGAAAACAUG,binding signal,PUM1 PUF domain R1-SPE,2.78 log2 enrichment (interaction score)
same,binding signal,PUM1 PUF domain R1-RVM,2.87 log2 enrichment (interaction score)
same,binding signal,PUM1 PUF domain R1-RCV,1.82 log2 enrichment (interaction score)
same,binding signal,PUM1 PUF domain R1-KLE,4.05 log2 enrichment (interaction score)
GGCUAGAACUAGUGGAUCCCCCGGCGCCCGGCGGCUCGAGCCCGGGUAAGUGUGAAUAGUCUGCAUGCCGCCGGGCGCCAUGCCUGCAGGUCGACUCUAGAAAACAUG,binding signal,PUM1 PUF domain R5-SGG,3.53 log2 enrichment (interaction score)
same,binding signal,PUM1 PUF domain R5-FRL,0.24 log2 enrichment (interaction score)
GGCUAGAACUAGUGGAUCCCCCGGCGCCCGGCGGCUCGAGCCCGGGUAAGUGUAAUUAGUCUGCAUGCCGCCGGGCGCCAUGCCUGCAGGUCGACUCUAGAAAACAUG,binding signal,PUM1 PUF domain R3-FRM,0.74 log2 enrichment (interaction score)
same,binding signal,PUM1 PUF domain R3-RQW,2.52 log2 enrichment (interaction score)
GGCUAGAACUAGUGGAUCCCCCGGCGCCCGGCGGCUCGAGCCCGGGUAAGUGUAUAUAGUCUGCAUGCCGCCGGGCGCCAUGCCUGCAGGUCGACUCUAGAAAACAUG,binding signal,PUM1 PUF domain R4-FAA,2.2 log2 enrichment (interaction score)
same,binding signal,PUM1 PUF domain R4-PHC,4.13 log2 enrichment (interaction score)
GGCUAGAACUAGUGGAUCCCCCGGCGCCCGGCGGCUCGAGCCCGGGUAAGUCUAAAUAGUCUGCAUGCCGCCGGGCGCCAUGCCUGCAGGUCGACUCUAGAAAACAUG,binding signal,PUM1 PUF domain R7-EFR,2.21 log2 enrichment (interaction score)
GGCUAGAACUAGUGGAUCCCCCGGCGCCCGGCGGCUCGAGCCCGGGUAAGUGUUAAUAGUCUGCAUGCCGCCGGGCGCCAUGCCUGCAGGUCGACUCUAGAAAACAUG,binding signal,PUM1 PUF domain R5-HNR,4.6 log2 enrichment (interaction score)
same,binding signal,PUM1 PUF domain R5-RAR,2.31 log2 enrichment (interaction score)
same,binding signal,PUM1 PUF domain R5-FRL,1.67 log2 enrichment (interaction score)
GGCUAGAACUAGUGGAUCCCCCGGCGCCCGGCGGCUCGAGCCCGGGUAAGUGUAAAUCGUCUGCAUGCCGCCGGGCGCCAUGCCUGCAGGUCGACUCUAGAAAACAUG,binding signal,PUM1 PUF domain R1-RVM,3.24 log2 enrichment (interaction score)
same,binding signal,PUM1 PUF domain R1-RCV,3.67 log2 enrichment (interaction score)
same,binding signal,PUM1 PUF domain R1-KLE,3.36 log2 enrichment (interaction score)
